D1 antag – human D1 dopamine receptor antagonism | P21728 | HEK293 TREx D1 cells, calcium flux, dopamine EC80; active compounds read low | activity change, negative = inhibition, % at 10 µM | 3.2% of 360,000 active | AID 504652; in the data active means activity change below about -30%; further: on the % scale 0 is the no-effect control and ±100 the full control effect
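HEK293 T-REx cells expressing inducible, force-coupled D1 receptor; no-wash Ca dye, 30–90 min RT. Cmpd → 180 s read at 1 Hz → EC80 DA → 180 s read.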
D1 ag – human D1 receptor agonism; 1% of 360,000 active; HEK293 T-REx D1 cells, calcium flux, agonist mode; AID 504660; activation, % at 2 µM; in the data active means activation above about 30%; further: 0% is about no effect
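Agonism was scored from calcium flux recorded over 180 s (1 read/s) after pintool compound addition, following a 10-cycle baseline. Cells were inducible force-coupled HEK293 TREx D1, plated overnight at 30 C and loaded with no-wash calcium dye.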
DRD3 agonist – D3 dopamine receptor (human) agonism; P35462; D3R DiscoveRx beta-arrestin cells, luminescence, 90 min; max activation, %; 0.58% of 410,000 active; in the data active means max activation above about 30%; further: 0% is about no effect
Target sequence (P35462 whole entry, looked up): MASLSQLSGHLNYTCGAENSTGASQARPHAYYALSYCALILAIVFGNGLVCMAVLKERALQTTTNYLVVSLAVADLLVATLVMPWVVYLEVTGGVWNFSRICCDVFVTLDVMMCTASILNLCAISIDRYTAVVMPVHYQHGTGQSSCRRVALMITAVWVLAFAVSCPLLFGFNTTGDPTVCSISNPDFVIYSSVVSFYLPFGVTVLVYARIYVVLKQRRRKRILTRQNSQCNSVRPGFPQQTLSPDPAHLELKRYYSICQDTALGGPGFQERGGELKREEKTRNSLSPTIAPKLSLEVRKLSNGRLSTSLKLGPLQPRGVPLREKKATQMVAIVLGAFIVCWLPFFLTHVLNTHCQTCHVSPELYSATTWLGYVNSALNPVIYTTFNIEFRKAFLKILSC
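Cells at 1500/well, incubated overnight, then treated with pinned compounds (dopamine as control) for 90 min at 37 degrees C. DiscoveRx reagent added for 30 - 60 minutes at room temperature; luminescence read.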
DRD3 antagonist – antagonists of human D3 dopamine receptor. D3R cells, DiscoveRx beta-arrestin luminescence, antagonist mode; active compounds read low. max response, negative = inhibition, %. 2.5% of 360,000 active. AID 652054; in the data active means max response below about -50%; inconclusive means no clear call, values can overlap the other calls; further: on the % scale 0 is the no-effect control and ±100 the full control effect
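Cells expressing the human receptor were seeded at 1500 cells/well, incubated overnight at 37 degrees C in 5% CO2, then exposed to library compounds with dopamine controls for 90 minutes at 37 degrees C before luminescent detection.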
D1 PAM – human D1 dopamine receptor positive modulation; P21728; HEK293 TREx D1 cells, calcium flux, dopamine EC20 potentiation; potentiation, % at 10 µM; 0.036% of 360,000 active; AID 504651; in the data active means potentiation above about 30%; further: 0% is about no effect
* marks the source's active call; other numbers are inactive results; ? = inconclusive; / = no result shown. In the library only some 6% were active in any assay of this set; here they are far more common.

SMILES | D1 antag | D1 ag | DRD3 agonist | DRD3 antagonist | D1 PAM
Cc1ccccc1CC(=O)OCC(=O)Nc1ccc(C)c(S(=O)(=O)N2CCCCC2)c1 | -35* | 79* | 1 | 1 | /
CCN(CC)c1nc2c(S(=O)(=O)c3ccccc3)nnn2c2ccc(Cl)cc12 | 0 | 1 | -2 | / | 1
O=C(Cc1ccc(F)cc1)N1CCN(c2ccc([N+](=O)[O-])cc2)CC1 | -55* | 13 | 5 | -10 | -2
Cc1nn(C(=O)c2c(F)cccc2F)c(C)c1S(=O)(=O)N1CCCCCC1 | -63* | 4 | -1 | / | -4
O=c1cc(N2CCN(c3ccc(F)cc3)CC2)[nH]c(=O)n1-c1ccc(Br)cc1 | -40* | 1 | 0 | / | -1
CCS(=O)(=O)c1ccc2oc(SCC(=O)NCCc3ccc(F)cc3)nc2c1 | / | 2 | -2 | 2 | -6
O=[N+]([O-])c1ccc(-n2cccc2/C=N/Nc2nc(N3CCCCC3)nc(N3CCCCC3)n2)cc1 | -4 | 0 | / | / | -4
CC1(C)Cc2cccc(OCC(=O)N3CCN(c4ccccc4)CC3)c2O1 | 2 | 1 | 10 | 5 | 0
CC(=O)N1CCc2cc(C(=O)CN3CCN(c4cccc(Cl)c4)CC3)ccc21 | -22 | 7 | -8 | -50* | -6
CC(=O)OCCNc1cc(Sc2nc3ccccc3[nH]2)c2nonc2c1[N+](=O)[O-] | -21 | 4 | -28 | -79* | -14
Cc1ccc(S(=O)(=O)Nc2ccc3c(c2)nc(CCN2CCOCC2)n3C)cc1 | -12 | 2 | -7 | -3 | -14
Cc1cccc(C)c1OCC(=O)Nc1c(C(=O)c2ccccc2)oc2ccccc12 | 0 | -1 | -18 | / | -2
O=C(c1ccc(NS(=O)(=O)c2ccccc2)cc1)N1CCN(Cc2ccc3c(c2)OCO3)CC1 | -19 | 3 | -5 | -24 | -9
CCOC(=O)c1ccc(NC(=O)c2cc(=O)c3ccc(C)c(C)c3o2)cc1 | 0 | -1 | 5 | / | -1
Cc1ccc(C)c(NC(=O)CSc2c3c(nc4ccc(Cl)cc24)CCCC3)c1 | -3 | 2 | 43* | / | 2
Cc1ccc2nc(SCC(=O)OCc3ccccc3)nc(=O)n2c1 | 7 | 3 | -1 | -55* | -4
CCCCCCSc1ccc(-c2nc3ccc(C)cn3c2NCc2ccccc2)cc1OC | 13 | 2 | 19 | 94 | -9
COc1ccccc1NC(=O)C(Cc1ccccc1)NS(=O)(=O)c1ccc2c(c1)c(=O)n(C)c(=O)n2C (configuration not stated) | -3 | 6 | -19 | / | 0
CCOC(=O)CSc1nc(C)c(C(=O)OCC)s1 | -35* | 2 | 0 | 22 | 7
CCN(CC(=O)Nc1c(F)cccc1F)C(=O)CNC(=O)c1ccc2c(c1)OCO2 | -33* | 4 | 7 | 13 | -4
Brc1cccc(CNCCSc2nnnn2-c2ccccc2)c1 | 7 | 5 | -22 | / | 5
Cc1nn(-c2ccccc2)c2c1N(CCCC(=O)NCc1ccc(OC(C)C)cc1)C(=O)CS2 | -14 | -1 | -13 | / | -3
Nc1cc(N)c(OCC(F)(F)F)cc1OCC(F)(F)F | 4 | 2 | 6 | -56* | -4
Cc1c(C(=O)Nc2ccc(F)cc2)sc2nc[nH]c(=O)c12 | -20 | 2 | -15 | / | -6
O=C(O)c1ccc(S(=O)(=O)c2ccc3c(c2)C(=O)N(NC(=O)c2ccccc2)C3=O)cc1 | 14 | -1 | -1 | 0 | 7
SMILES | D1 antag | D1 ag | DRD3 agonist | DRD3 antagonist | D1 PAM
COc1cccc(CNC(=O)c2c(C)nn(-c3cccc(C)c3)c2-n2cccc2)c1 | -2 | 8 | 3 | / | 6
Cc1ccc(C(=O)c2c3ccc(N)cc3nn2CCC(N)=O)cc1 | 3 | 3 | -13 | -73* | -9
COCC(C)NC(=O)CSc1nc2cc(S(=O)(=O)N3CCCCC3)ccc2o1 (configuration not stated) | -47* | 4 | -1 | 1 | -9
Cc1[nH]c2ccccc2c1SCC(=O)N1CCCCC1 | -17 | 2 | 14 | 5 | -4
O=C(c1ccc(Br)s1)N1CCN(Cc2ccc3c(c2)OCO3)CC1 | -35* | 0 | -57 | -95* | -4
CCn1c2ccccc2c2nnc(N3CCN(c4ccc(OC)cc4)CC3)nc21 | 2 | -1 | 2 | / | 0
Cc1ccc(CNC(=O)CN2C(=O)COc3ccc(S(=O)(=O)N4CCC(C)CC4)cc32)cc1 | 19 | 5 | -10 | / | 4
Cc1ccccc1OCC(=O)N(Cc1ccc(N(C)C)cc1)CC1CCCO1 (configuration not stated) | 4 | 0 | 3 | / | 1
Cc1ccc(C)c(Cn2cnc3ccccc3c2=O)c1 | -4 | 0 | -1 | / | 0
O=S(=O)(c1ccc2c(c1)OCCO2)N1CCN(S(=O)(=O)c2cc(F)c(F)cc2F)CC1 | -5 | 3 | / | / | 2
CC(C)n1cc(CN2CCCC(C(=O)Nc3cccc(-c4cc5ccccc5[nH]4)c3)C2)cn1 (configuration not stated) | -31* | 30* | -27 | -21 | -15
CCOc1ccc(C(=O)C(C)OC(=O)c2nc(Cl)ccc2Cl)cc1 (configuration not stated) | -24 | 35* | 5 | 15 | 3
Cc1ccc2oc(C(=O)N(C)Cc3ccc(C)o3)c(C)c2c1 | 2 | 1 | -5 | -26 | -6
COc1cc(CNC(C)C23CC4CC(CC(C4)C2)C3)ccc1OCC(=O)NC(C)(C)C (configuration not stated) | 2 | 37* | -14 | -7 | 0
COc1ccc(NC(=S)NCc2ccc(F)cc2)c(OC)c1 | -31* | 4 | 2 | -2 | -17
COc1ccc(S(=O)(=O)/N=C2\C=C(Nc3ccc(O)cc3)C(=O)c3ccccc32)cc1 | -4 | 5 | -34 | -80* | -9
Cc1oc(-c2ccc(C(=O)Nc3cc(F)ccc3F)cc2)nc1COc1ccccc1 | 8 | 0 | 3 | / | 1
CN(C)CC/C=C1\c2cc(Cl)ccc2Sc2cc(F)c(F)cc21 | / | / | -18 | -104* | /
Cc1nccn1C[C@@H]1CCc2c(c3ccccc3n2C)C1=O | 8 | 0 | -38 | -79* | -6
Cc1ccc2nc(N)[nH]c(=O)c2c1Sc1ccncc1 | / | / | 12 | / | /
COc1cccc(OCC(O)CN2CCN(c3ccccn3)CC2)c1 (configuration not stated) | 16 | 1 | 35* | ? | -1
CN(C)CC/C=C1/c2ccc(F)cc2Sc2ccc(Cl)cc21 | / | / | -10 | -84* | /
O=c1c2c(-c3cccs3)csc2ncn1/N=C/c1ccccn1 | / | / | -6 | 3 | /
CC(OCCN1CCCC1)(c1ccc(F)cc1)c1ccc(F)cc1 | -24 | 16 | -48 | -76* | -9
Cc1c([S+](=O)([O-])N2CCN([S+](=O)([O-])c3c(F)cccc3F)CC2)sc2ccc(Cl)cc12 | -31* | 2 | / | / | -1
CCN(c1ccccc1)S(=O)(=O)c1nnc(NC(=O)c2cccs2)s1 | -41* | 23 | -26 | / | -3

Screening results deposited in PubChem by National Center for Advancing Translational Sciences (NCATS).
